# Data as given in article PMC7862700, “An all-to-all approach to the identification of sequence-specific readers for epigenetic DNA modifications on cytosine”.
# Columns and labels:
# Assay in all cases: DAPPL (digital affinity profiling via proximity ligation, sequencing); 10 mM Tris-HCl pH 7.5, 50 mM NaCl, 1 mM DTT, 4% glycerol, room temperature, 30 min; GST-TFs on glutathione beads, 16-mer random dsDNA library, 0.1% formaldehyde crosslink after washing; high values mean tight binding
# FEV = target: T1, FEV (Homo sapiens, UniProt Q99581 1-238); settings: protein: recombinant; tags: N-terminal GST; dsDNA, one strand shown
# T1 sequence: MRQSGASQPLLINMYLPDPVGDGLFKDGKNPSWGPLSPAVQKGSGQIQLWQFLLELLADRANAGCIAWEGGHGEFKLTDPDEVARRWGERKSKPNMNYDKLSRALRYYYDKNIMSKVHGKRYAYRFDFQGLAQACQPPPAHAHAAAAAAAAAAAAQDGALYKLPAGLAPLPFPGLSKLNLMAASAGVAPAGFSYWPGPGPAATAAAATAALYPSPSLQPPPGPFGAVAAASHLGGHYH
# How it was run: (§1)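 Binding signal is each hexamer's read frequency for a factor divided by its frequency in the tag-only sample. The factors were GST-fused human transcription factors from yeast, captured on glutathione beads, DNA-barcoded and pooled with that sample. Pools were incubated with 200 nmole of a random double-stranded 16-mer DNA library in Tris/NaCl/DTT/glycerol buffer at room temperature for 30 min, then washed, crosslinked with 0.1% formaldehyde, proximity-ligated with BsaI/T4 ligase (1 h, 37 °C), PCR-amplified and sequenced on an Illumina NextSeq500.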
# ETV5 = ETV5 (Homo sapiens, UniProt P41161 1-510); settings: protein: recombinant; tags: N-terminal GST; dsDNA, one strand shown
# Chain of ETV5 (P41161 whole entry): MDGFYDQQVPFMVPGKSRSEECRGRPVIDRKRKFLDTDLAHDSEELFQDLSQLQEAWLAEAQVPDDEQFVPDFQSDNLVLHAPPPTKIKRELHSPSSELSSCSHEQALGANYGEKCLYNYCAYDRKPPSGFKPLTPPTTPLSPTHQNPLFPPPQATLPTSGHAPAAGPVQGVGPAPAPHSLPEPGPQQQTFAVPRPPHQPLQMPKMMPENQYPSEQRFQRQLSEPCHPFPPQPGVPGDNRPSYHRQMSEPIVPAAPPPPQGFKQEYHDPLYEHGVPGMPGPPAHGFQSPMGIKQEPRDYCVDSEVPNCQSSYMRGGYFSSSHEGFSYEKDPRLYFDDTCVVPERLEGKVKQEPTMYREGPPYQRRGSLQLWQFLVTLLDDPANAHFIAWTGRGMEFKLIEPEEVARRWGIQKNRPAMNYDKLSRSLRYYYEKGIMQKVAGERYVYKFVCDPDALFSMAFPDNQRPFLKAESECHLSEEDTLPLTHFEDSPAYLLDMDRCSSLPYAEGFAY
# How it was run: as §1
# HSF1 = HSF1 (Homo sapiens, UniProt Q00613 1-529); settings: protein: recombinant; tags: N-terminal GST; chain copies: 3; dsDNA, one strand shown
# Chain of HSF1 (Q00613 whole entry): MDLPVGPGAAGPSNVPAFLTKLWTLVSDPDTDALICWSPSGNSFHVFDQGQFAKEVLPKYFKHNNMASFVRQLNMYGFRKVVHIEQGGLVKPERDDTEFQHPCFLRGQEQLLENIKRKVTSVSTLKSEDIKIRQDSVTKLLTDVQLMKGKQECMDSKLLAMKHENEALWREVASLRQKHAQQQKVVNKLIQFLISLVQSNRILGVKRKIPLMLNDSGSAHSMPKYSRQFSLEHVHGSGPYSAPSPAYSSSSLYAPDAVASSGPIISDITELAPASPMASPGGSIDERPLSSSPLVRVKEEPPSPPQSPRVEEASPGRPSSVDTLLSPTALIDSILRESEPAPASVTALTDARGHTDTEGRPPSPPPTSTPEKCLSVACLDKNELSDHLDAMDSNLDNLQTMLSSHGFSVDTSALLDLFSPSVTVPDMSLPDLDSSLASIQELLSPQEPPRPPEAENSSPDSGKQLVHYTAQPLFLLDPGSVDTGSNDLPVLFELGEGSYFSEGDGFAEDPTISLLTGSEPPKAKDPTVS
# How it was run: as §1
# ELF4 = ELF4 (Homo sapiens, UniProt Q99607 1-663); settings: protein: recombinant; tags: N-terminal GST; dsDNA, one strand shown
# Chain of ELF4 (Q99607 whole entry): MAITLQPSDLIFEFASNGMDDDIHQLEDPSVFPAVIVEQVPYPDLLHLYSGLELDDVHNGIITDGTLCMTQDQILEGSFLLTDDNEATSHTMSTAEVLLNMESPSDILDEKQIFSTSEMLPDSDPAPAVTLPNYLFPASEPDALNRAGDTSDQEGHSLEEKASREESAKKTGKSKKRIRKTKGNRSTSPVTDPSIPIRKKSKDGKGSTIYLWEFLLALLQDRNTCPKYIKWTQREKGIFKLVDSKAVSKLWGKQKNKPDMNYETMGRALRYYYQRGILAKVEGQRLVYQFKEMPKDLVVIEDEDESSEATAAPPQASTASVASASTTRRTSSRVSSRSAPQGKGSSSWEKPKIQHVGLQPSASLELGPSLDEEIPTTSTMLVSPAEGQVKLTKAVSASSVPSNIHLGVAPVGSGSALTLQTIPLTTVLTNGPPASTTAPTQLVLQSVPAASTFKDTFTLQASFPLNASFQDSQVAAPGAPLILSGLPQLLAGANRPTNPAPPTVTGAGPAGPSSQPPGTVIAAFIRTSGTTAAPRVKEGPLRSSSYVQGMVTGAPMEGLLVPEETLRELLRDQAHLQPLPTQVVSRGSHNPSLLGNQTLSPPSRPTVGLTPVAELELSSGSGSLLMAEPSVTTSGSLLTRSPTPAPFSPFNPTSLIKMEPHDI
# How it was run: as §1
# ELK4 = target: T2, ELK4 (Homo sapiens, UniProt P28324-2 1-405); settings: protein: recombinant; tags: N-terminal GST; dsDNA, one strand shown
# T2 sequence: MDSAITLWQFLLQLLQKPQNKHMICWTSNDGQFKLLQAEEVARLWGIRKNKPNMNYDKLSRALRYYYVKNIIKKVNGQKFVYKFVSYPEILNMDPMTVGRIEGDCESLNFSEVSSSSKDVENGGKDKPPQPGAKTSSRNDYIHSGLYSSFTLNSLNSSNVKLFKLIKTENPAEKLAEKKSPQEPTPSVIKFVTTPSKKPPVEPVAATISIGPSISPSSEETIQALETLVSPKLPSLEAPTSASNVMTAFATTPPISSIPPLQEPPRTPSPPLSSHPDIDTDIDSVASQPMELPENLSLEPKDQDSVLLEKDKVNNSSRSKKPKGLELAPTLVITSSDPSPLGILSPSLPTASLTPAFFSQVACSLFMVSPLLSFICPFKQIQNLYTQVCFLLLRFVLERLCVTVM
# How it was run: as §1
# ETV2 = target: T3, ETV2 (Homo sapiens, UniProt O00321 1-342); settings: protein: recombinant; tags: N-terminal GST; dsDNA, one strand shown
# T3 sequence: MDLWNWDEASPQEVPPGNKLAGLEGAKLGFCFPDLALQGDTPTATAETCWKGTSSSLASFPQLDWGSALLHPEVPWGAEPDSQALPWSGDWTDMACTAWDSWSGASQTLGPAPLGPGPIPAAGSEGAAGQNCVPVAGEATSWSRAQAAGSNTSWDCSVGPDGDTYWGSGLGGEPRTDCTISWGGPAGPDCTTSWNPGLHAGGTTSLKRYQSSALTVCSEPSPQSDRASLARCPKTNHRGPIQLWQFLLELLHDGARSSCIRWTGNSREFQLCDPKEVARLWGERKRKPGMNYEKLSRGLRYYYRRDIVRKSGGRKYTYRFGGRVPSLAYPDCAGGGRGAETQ
# How it was run: as §1
# ELF3 = target: T4, ELF3 (Homo sapiens, UniProt P78545 1-371); settings: protein: recombinant; tags: N-terminal GST; dsDNA, one strand shown
# T4 sequence: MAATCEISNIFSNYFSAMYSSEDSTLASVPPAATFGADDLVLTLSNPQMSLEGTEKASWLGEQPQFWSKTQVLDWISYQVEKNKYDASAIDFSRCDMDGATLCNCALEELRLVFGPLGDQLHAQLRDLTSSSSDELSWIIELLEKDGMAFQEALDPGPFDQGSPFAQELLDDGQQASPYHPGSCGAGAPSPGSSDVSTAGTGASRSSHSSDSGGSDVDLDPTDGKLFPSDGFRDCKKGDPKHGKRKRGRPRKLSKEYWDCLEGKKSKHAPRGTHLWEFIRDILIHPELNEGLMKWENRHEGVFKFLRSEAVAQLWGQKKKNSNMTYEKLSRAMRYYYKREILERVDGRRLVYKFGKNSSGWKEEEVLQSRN
# How it was run: as §1
# CRX = CRX (Homo sapiens, UniProt O43186 1-299); settings: protein: recombinant; tags: N-terminal GST; dsDNA, one strand shown
# Chain of CRX (O43186 whole entry): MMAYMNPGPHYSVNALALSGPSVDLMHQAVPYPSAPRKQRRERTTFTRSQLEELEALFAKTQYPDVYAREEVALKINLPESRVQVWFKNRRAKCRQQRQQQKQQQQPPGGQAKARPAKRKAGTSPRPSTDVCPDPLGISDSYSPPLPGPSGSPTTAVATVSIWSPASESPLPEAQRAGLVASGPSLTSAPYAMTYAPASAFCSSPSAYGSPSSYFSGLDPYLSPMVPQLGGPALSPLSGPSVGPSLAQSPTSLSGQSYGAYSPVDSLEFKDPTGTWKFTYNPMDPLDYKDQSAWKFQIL
# How it was run: as §1
# ETV1 = ETV1 (Homo sapiens, UniProt P50549 1-477); settings: protein: recombinant; tags: N-terminal GST; dsDNA, one strand shown
# Chain of ETV1 (P50549 whole entry): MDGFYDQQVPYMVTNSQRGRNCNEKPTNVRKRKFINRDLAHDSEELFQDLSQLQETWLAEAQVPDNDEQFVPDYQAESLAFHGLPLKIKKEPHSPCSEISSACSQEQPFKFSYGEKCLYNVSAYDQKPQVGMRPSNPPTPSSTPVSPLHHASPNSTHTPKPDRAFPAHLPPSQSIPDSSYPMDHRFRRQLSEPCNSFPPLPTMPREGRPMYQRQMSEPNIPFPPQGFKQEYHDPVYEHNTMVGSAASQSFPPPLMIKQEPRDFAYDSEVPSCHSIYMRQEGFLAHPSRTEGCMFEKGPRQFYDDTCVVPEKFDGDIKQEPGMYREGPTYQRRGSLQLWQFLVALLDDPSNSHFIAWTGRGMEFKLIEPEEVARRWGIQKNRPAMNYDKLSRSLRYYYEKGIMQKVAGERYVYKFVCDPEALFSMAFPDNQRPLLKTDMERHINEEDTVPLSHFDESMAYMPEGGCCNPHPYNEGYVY
# How it was run: as §1
# ERF = target: T5, ERF (Homo sapiens, UniProt P50548 1-548); settings: protein: recombinant; tags: N-terminal GST; dsDNA, one strand shown
# T5 sequence: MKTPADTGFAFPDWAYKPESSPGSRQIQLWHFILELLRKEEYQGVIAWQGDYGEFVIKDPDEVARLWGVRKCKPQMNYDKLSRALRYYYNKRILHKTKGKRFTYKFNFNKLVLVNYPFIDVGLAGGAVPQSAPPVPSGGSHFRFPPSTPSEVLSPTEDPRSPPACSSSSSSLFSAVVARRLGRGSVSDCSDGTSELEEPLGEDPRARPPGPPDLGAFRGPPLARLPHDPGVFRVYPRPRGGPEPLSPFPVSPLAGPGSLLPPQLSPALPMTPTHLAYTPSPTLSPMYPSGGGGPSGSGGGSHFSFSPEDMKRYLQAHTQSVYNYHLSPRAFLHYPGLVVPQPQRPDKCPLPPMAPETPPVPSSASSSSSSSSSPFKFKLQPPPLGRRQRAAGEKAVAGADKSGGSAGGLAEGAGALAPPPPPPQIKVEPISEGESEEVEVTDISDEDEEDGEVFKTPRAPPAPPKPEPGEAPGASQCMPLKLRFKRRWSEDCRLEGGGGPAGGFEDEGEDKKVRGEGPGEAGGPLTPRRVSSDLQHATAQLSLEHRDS
# How it was run: as §1
# ETV3L = target: T6, ETV3L (Homo sapiens, UniProt Q6ZN32 1-361); settings: protein: recombinant; tags: N-terminal GST; dsDNA, one strand shown
# T6 sequence: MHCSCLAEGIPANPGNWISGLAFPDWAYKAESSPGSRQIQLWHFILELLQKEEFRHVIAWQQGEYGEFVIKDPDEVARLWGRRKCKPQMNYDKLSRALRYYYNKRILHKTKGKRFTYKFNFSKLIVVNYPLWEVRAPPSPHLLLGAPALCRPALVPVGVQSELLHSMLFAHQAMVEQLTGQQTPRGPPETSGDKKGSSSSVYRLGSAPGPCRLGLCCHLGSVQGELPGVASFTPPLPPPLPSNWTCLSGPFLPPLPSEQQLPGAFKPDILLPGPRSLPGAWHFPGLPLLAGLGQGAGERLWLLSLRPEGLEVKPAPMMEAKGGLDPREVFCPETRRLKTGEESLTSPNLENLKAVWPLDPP
# How it was run: as §1
# ETV7 = target: T7, ETV7 (Homo sapiens, UniProt Q9Y603 1-341); settings: protein: recombinant; tags: N-terminal GST; dsDNA, one strand shown
# T7 sequence: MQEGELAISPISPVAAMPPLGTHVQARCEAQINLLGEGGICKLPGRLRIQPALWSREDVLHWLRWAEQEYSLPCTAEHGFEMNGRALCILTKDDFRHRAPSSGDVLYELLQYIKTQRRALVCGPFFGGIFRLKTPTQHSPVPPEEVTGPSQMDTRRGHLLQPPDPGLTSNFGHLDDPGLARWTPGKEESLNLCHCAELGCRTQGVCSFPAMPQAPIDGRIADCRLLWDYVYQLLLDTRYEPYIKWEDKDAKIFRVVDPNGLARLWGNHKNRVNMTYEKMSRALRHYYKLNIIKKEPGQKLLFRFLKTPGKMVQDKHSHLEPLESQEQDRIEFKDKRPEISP
# How it was run: as §1
# ELF5 = target: T8, ELF5 (Homo sapiens, UniProt Q9UKW6-2 1-255); settings: protein: recombinant; tags: N-terminal GST; dsDNA, one strand shown
# T8 sequence: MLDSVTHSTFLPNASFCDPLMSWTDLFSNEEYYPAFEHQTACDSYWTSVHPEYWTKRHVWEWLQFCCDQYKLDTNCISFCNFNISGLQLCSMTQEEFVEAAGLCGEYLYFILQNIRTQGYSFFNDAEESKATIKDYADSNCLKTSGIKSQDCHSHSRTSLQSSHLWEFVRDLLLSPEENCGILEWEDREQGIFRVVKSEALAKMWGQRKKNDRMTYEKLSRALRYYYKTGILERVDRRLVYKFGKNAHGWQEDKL
# How it was run: as §1
# ETV3 = target: T9, ETV3 (Homo sapiens, UniProt P41162-2 1-143); settings: protein: recombinant; tags: N-terminal GST; dsDNA, one strand shown
# T9 sequence: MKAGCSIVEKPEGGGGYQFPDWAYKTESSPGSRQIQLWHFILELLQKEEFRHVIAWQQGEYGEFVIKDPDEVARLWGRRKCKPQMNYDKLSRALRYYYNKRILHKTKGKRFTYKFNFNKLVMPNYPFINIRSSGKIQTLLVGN
# How it was run: as §1
# ETV6 = ETV6 (Homo sapiens, UniProt P41212 1-452); settings: protein: recombinant; tags: N-terminal GST; dsDNA, one strand shown
# Chain of ETV6 (P41212 whole entry): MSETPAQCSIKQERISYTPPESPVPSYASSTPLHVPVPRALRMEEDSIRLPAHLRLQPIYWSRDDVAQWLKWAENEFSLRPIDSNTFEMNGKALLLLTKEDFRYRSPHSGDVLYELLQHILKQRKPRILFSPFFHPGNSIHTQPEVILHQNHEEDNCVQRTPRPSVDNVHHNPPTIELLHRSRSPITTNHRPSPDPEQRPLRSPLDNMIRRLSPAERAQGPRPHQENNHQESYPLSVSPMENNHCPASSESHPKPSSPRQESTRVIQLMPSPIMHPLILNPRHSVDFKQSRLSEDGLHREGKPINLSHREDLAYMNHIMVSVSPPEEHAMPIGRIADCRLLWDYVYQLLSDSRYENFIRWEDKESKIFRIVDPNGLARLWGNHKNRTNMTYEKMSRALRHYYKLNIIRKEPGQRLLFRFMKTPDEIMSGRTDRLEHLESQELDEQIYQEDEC
# How it was run: as §1
# ETS2 = target: T10, ETS2 (Homo sapiens, UniProt P15036 1-469); settings: protein: recombinant; tags: N-terminal GST; dsDNA, one strand shown
# T10 sequence: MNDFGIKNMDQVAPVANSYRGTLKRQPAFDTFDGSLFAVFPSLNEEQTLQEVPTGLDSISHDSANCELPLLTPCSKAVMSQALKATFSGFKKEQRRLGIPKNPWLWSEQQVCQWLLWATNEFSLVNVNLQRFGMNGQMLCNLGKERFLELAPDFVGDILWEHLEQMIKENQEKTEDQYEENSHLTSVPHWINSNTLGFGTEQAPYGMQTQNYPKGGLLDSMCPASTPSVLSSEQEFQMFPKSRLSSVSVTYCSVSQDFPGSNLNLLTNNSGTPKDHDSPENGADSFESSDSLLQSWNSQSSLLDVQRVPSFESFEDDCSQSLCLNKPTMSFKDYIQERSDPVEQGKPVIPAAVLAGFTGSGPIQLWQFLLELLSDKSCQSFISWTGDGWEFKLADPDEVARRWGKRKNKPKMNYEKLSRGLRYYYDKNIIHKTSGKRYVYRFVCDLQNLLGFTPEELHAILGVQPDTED
# How it was run: as §1
# SPDEF = target: T11, SPDEF (Homo sapiens, UniProt O95238 1-335); settings: protein: recombinant; tags: N-terminal GST; dsDNA, one strand shown
# T11 sequence: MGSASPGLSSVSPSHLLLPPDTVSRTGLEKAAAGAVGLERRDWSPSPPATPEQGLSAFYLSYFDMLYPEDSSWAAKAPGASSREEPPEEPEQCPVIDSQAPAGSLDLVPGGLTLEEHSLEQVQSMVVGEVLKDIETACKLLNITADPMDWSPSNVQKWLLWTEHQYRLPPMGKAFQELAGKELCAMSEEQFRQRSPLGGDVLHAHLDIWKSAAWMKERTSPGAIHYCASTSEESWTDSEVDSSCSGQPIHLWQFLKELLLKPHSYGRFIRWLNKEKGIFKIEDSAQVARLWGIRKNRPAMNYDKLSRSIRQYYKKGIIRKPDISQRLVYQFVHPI
# How it was run: as §1
Sequence,binding signal (FEV),binding signal (ETV5),binding signal (HSF1),binding signal (ELF4),binding signal (ELK4),binding signal (ETV2),binding signal (ELF3),binding signal (CRX),binding signal (ETV1),binding signal (ERF),binding signal (ETV3L),binding signal (ETV7),binding signal (ELF5),binding signal (ETV3),binding signal (ETV6),binding signal (ETS2),binding signal (SPDEF)
AAGCCC,"1.06 fold enrichment (6-mer frequency, TF over GST control)","1.04 fold enrichment (6-mer frequency, TF over GST control)","1.22 fold enrichment (6-mer frequency, TF over GST control)","1.04 fold enrichment (6-mer frequency, TF over GST control)","1.06 fold enrichment (6-mer frequency, TF over GST control)","1.11 fold enrichment (6-mer frequency, TF over GST control)","1.04 fold enrichment (6-mer frequency, TF over GST control)","1.54 fold enrichment (6-mer frequency, TF over GST control)","1.06 fold enrichment (6-mer frequency, TF over GST control)","1.11 fold enrichment (6-mer frequency, TF over GST control)","1.07 fold enrichment (6-mer frequency, TF over GST control)","1.01 fold enrichment (6-mer frequency, TF over GST control)","1.02 fold enrichment (6-mer frequency, TF over GST control)","1.1 fold enrichment (6-mer frequency, TF over GST control)","1.03 fold enrichment (6-mer frequency, TF over GST control)",,
GTTTAC,"1.11 fold enrichment (6-mer frequency, TF over GST control)","1.1 fold enrichment (6-mer frequency, TF over GST control)","1 fold enrichment (6-mer frequency, TF over GST control)","1.12 fold enrichment (6-mer frequency, TF over GST control)","1.32 fold enrichment (6-mer frequency, TF over GST control)","1.11 fold enrichment (6-mer frequency, TF over GST control)","1.28 fold enrichment (6-mer frequency, TF over GST control)","1.01 fold enrichment (6-mer frequency, TF over GST control)","1.17 fold enrichment (6-mer frequency, TF over GST control)","1.12 fold enrichment (6-mer frequency, TF over GST control)","1.12 fold enrichment (6-mer frequency, TF over GST control)","1.22 fold enrichment (6-mer frequency, TF over GST control)","1.13 fold enrichment (6-mer frequency, TF over GST control)","1.07 fold enrichment (6-mer frequency, TF over GST control)","1.19 fold enrichment (6-mer frequency, TF over GST control)","1.13 fold enrichment (6-mer frequency, TF over GST control)","1.12 fold enrichment (6-mer frequency, TF over GST control)"
